Measurements taken from PubChem BioAssay AID652016 (National Center for Advancing Translational Sciences (NCATS), 2013).
Results filed as inconclusive are left out. Where a call stands in place of a potency, no number is given. Active and inactive are the calls of the source. Calls come from the whole dose curve; as a rule, active = well fitted inhibition curve with a large enough effect; inconclusive = small, poorly fitted or top-dose-only effect; inactive = flat fitted curve, though single readings scatter.
Potency is the fitted concentration of half-maximal effect.

The molecules below were run against Luciferin 4-monooxygenase (Photinus pyralis) (UniProt P08659) (assay: qHTS Assay for Inhibitors of Firefly Luciferase from the GSK Published Protein Kinase Inhibitor Set). Details: purified firefly luciferase, luminescence inhibition; series mostly up to 57.5 µM.
Chain of Luciferin 4-monooxygenase (Photinus pyralis) (P08659 whole entry, looked up): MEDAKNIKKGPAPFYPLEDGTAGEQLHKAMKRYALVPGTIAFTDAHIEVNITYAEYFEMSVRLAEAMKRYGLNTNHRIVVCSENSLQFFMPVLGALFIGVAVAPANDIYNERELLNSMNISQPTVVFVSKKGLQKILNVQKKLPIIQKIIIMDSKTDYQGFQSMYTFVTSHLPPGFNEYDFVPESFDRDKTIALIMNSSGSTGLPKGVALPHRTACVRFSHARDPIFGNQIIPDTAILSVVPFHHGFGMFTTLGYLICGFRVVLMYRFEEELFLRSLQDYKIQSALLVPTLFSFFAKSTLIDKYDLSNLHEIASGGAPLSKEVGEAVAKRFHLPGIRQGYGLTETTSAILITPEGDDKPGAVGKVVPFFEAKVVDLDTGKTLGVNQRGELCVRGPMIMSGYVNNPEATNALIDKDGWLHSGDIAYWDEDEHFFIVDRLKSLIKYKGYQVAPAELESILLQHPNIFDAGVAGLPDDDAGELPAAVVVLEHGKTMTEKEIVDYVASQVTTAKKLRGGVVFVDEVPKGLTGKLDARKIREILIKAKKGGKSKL
Method in brief: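 Purified P. pyralis luciferase, 10nM, with 10uM D-luciferin and 10uM ATP in 50mM Tris acetate pH 7.5, 10mM Mg acetate, 0.01% Tween-20, 0.05% BSA. Titration ~60uM to 300pM; luminescence read after about 5 min.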
In the case of CC1=C(C(=O)Nc2ccc3[nH]ncc3c2)C(c2ccc(F)cc2)NC(=O)N1 (configuration not stated), the Potency was “inactive”.
With COC(=O)c1sc(-n2cnc3cc(OC)c(OC)cc32)cc1OCc1ccccc1C(F)(F)F the Potency was “inactive”.
For CCn1c(-c2nonc2N)nc2c(C#CC(C)(C)O)nc(OCC(N)c3ccccc3)cc21 (configuration not stated), the Potency was “inactive”.
NS(=O)(=O)c1ccc(N=Nc2c(O)[nH]c3ccc(C(=O)NCc4ccncc4)cc23)cc1 was tested, and the Potency was “inactive”.
For Fc1ccc(-c2nn3ccccc3c2-c2ccncc2)cc1, the Potency was 1160 nM (active).
For CCn1c(-c2nonc2N)nc2ccc(F)cc21, the Potency was “inactive”.
CS(=O)(=O)Nc1ccc(-c2cc(-c3ccccc3)cc(C(N)=O)c2N)cc1 was tested, and the Potency was “inactive”.
CN(C)CCCn1c(-c2nonc2N)nc2cnccc21 was tested, and the Potency was “inactive”.
With N#Cc1c(NC(=O)c2ccc(F)cc2)sc2c1CCCC2 the Potency was 919 nM (active).
For NS(=O)(=O)c1ccc(Nc2cc(-c3ccc(O)c(F)c3)[nH]n2)cc1, the Potency was “inactive”.
Cc1cc(O)cc(C)c1C=Cc1cncc(C(=O)OC(C)(C)C)c1 was tested, and the Potency was “inactive”.
With CC(Oc1cc(-n2cnc3ccc(OC4CCN(C)CC4)cc32)sc1C(N)=O)c1ccccc1Cl (configuration not stated) the Potency was “inactive”.
COc1cccc(C=NNc2ncnc3c2cnn3-c2cccc(OC)c2)c1 was tested, and the Potency was “inactive”.
In the case of COc1cccc(Nc2nccc(-c3cnn4ncccc34)n2)c1, the Potency was “inactive”.
In the case of O=C(Nc1n[nH]c2nnc(-c3cccnc3)cc12)C1CC1, the Potency was “inactive”.
c1ccc(Oc2ccc(Nc3ncc(-c4ccccc4)o3)cc2)cc1 was tested, and the Potency was “inactive”.
In the case of COc1cc(Nc2ncc3c(C)nc(-c4cccc(Oc5ccccc5)c4)n3n2)cc(OC)c1OC, the Potency was “inactive”.
